# Assay results taken from PubChem BioAssay AID1159580 (chemical genetic matrix, 2015).
# About 2,000 (36%) of roughly 5,500 compounds were called active. Another 18% or so got no clear call; they are omitted. The list shows a part of the results. Unmarked numbers belong to inactive results. Cut-off read from the data, not from the text of the source: active = normalized growth mostly below about 0.91 (no sharp cut-off); inconclusive = no clear call, values can overlap the other calls; inactive = mostly above about 0.92.
# Assay: chemical genetic growth profiling, strain panel (AID 1159580);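 note: tested at 20 µM; growth read once vehicle control cultures reached saturation at 30 °C; 1 = growth at the plate median or of vehicle wells; lower values mean less growth of the strain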
# Conditions: growth OD
# [1] = S. cerevisiae deletion strains, locus YAL013W, strain DEP1, stronger effect = lower value
# [2] = S. cerevisiae deletion strains, locus YBR229C, strain ROT2, stronger effect = lower value
# [3] = S. cerevisiae deletion strains, locus YDL101C, strain DUN1, stronger effect = lower value
# [4] = S. cerevisiae deletion strains, locus YDR150W, strain NUM1, stronger effect = lower value
# [5] = S. cerevisiae deletion strains, locus YEL061C, strain CIN8, stronger effect = lower value
# [6] = S. cerevisiae deletion strains, locus YGR078C, strain PAC10, stronger effect = lower value
# [7] = S. cerevisiae deletion strains, locus YHR030C, strain SLT2, stronger effect = lower value
# [8] = S. cerevisiae deletion strains, locus YHR087W, strain rtc3, stronger effect = lower value
# [9] = S. cerevisiae deletion strains, locus YJR043C, strain POL32, stronger effect = lower value
# [10] = S. cerevisiae deletion strains, locus YJR075W, strain HOC1, stronger effect = lower value
# [11] = S. cerevisiae deletion strains, locus YKL190W, strain CNB1, stronger effect = lower value
# [12] = S. cerevisiae deletion strains, locus YLR039C, strain RIC1, stronger effect = lower value
# [13] = S. cerevisiae deletion strains, locus YLR058C, strain SHM2 (second series), stronger effect = lower value
# [14] = S. cerevisiae deletion strains, locus YLR085C, strain ARP6, stronger effect = lower value
# [15] = S. cerevisiae deletion strains, locus YLR262C, strain YPT6, stronger effect = lower value
# [16] = S. cerevisiae deletion strains, locus YML094W, strain GIM5, stronger effect = lower value
# [17] = S. cerevisiae deletion strains, locus YMR219W, strain ESC1, stronger effect = lower value
# [18] = S. cerevisiae deletion strains, locus YMR263W, strain SAP30, stronger effect = lower value
# [19] = S. cerevisiae deletion strains, locus YNL153C, strain GIM3, stronger effect = lower value
# [20] = S. cerevisiae deletion strains, locus YNL298W, strain CLA4 (second series), stronger effect = lower value
# [21] = S. cerevisiae deletion strains, locus YNL322C, strain KRE1, stronger effect = lower value
# [22] = S. cerevisiae deletion strains, locus YNR030W, strain Alg12, stronger effect = lower value
# [23] = S. cerevisiae deletion strains, locus YPL055C, strain LGE1, stronger effect = lower value
# [24] = S. cerevisiae deletion strains, locus YPL241C, strain CIN2, stronger effect = lower value
# [25] = S. cerevisiae deletion strains, locus YPR135W, strain CTF4, stronger effect = lower value
structure (smiles),measurement,setting,value
NNC(=S)Nc1ccc2c(c1)OCCO2,normalized growth,[1],1.01
same,normalized growth,[2],1.01
same,normalized growth,[3],1.01
same,normalized growth,"S. cerevisiae deletion strains, locus YDL134C, strain PPH21, stronger effect = lower value",1.01
same,normalized growth,[4],0.956
same,normalized growth,[5],0.983
same,normalized growth,[6],0.991
same,normalized growth,"S. cerevisiae deletion strains, locus YGR229C, strain SMI1, stronger effect = lower value",0.986
same,normalized growth,[7],1.02
same,normalized growth,[8],1.05
same,normalized growth,[9],1
same,normalized growth,[10],1.05
same,normalized growth,[11],0.99
same,normalized growth,[12],0.983
same,normalized growth,[13],1.01
same,normalized growth,[14],0.939
same,normalized growth,[15],1.01
same,normalized growth,[16],0.944
same,normalized growth,[17],1.02
same,normalized growth,[18],0.996
same,normalized growth,"S. cerevisiae deletion strains, locus YMR307W, strain GAS1, stronger effect = lower value",0.954
same,normalized growth,"S. cerevisiae deletion strains, locus YNL128W, strain TEP1, stronger effect = lower value",0.976
same,normalized growth,[19],0.994
same,normalized growth,[20],0.992
same,normalized growth,[21],1.02
same,normalized growth,[22],0.806 (active)
same,normalized growth,[23],0.967
same,normalized growth,[24],1.1
same,normalized growth,[25],0.823
NC(N)=NC(N)=Nc1ccc2c(c1)OCCO2,normalized growth,[1],0.987
same,normalized growth,[2],1.01
same,normalized growth,[3],1.01
same,normalized growth,[4],0.918
same,normalized growth,[5],0.995
same,normalized growth,[6],0.99
same,normalized growth,[7],0.983
same,normalized growth,[8],1.01
same,normalized growth,[9],0.989
same,normalized growth,[10],0.993
same,normalized growth,[11],0.994
same,normalized growth,[12],1
same,normalized growth,[13],0.994
same,normalized growth,[14],0.963
same,normalized growth,[15],0.998
same,normalized growth,[16],1.06
same,normalized growth,[17],0.996
same,normalized growth,[18],0.943
same,normalized growth,[19],1.01
same,normalized growth,[20],0.993
same,normalized growth,[21],1
same,normalized growth,[22],0.995
same,normalized growth,"S. cerevisiae deletion strains, locus YOL006C, strain TOP1, stronger effect = lower value",1.03
same,normalized growth,[23],0.993
same,normalized growth,[24],0.927
same,normalized growth,[25],1.01
same,normalized growth,"S. cerevisiae strains, strain wild type, stronger effect = lower value",0.995
CC(C)C[C@@H](CN)CC(=O)O,normalized growth,"S. cerevisiae deletion strains, locus YAL021C, strain ccr4, stronger effect = lower value",1.04
same,normalized growth,"S. cerevisiae deletion strains, locus YAL026C, strain drs2, stronger effect = lower value",1.03
same,normalized growth,"S. cerevisiae deletion strains, locus YAL030W, strain snc1, stronger effect = lower value",1.02
same,normalized growth,"S. cerevisiae deletion strains, locus YBL061C, strain skt5, stronger effect = lower value",1.01
same,normalized growth,"S. cerevisiae deletion strains, locus YBR009C, strain hhf1, stronger effect = lower value",1
same,normalized growth,"S. cerevisiae deletion strains, locus YBR023C, strain chs3, stronger effect = lower value",1.02
same,normalized growth,"S. cerevisiae deletion strains, locus YBR171W, strain sec66, stronger effect = lower value",1.02
same,normalized growth,"S. cerevisiae deletion strains, locus YBR231C, strain swc5, stronger effect = lower value",0.994
same,normalized growth,"S. cerevisiae deletion strains, locus YBR279W, strain paf1, stronger effect = lower value",1.02
same,normalized growth,"S. cerevisiae deletion strains, locus YCL011C, strain gbp2, stronger effect = lower value",1.03
same,normalized growth,"S. cerevisiae deletion strains, locus YCL016C, strain dcc1, stronger effect = lower value",1.04
same,normalized growth,"S. cerevisiae deletion strains, locus YCL061C, strain MRC1, stronger effect = lower value",1.02
same,normalized growth,"S. cerevisiae deletion strains, locus YCL069W, strain vba3, stronger effect = lower value",1.04
same,normalized growth,"S. cerevisiae deletion strains, locus YCR088W, strain abp1, stronger effect = lower value",1.02
same,normalized growth,"S. cerevisiae deletion strains, locus YDL005C, strain med2, stronger effect = lower value",1.02
same,normalized growth,"S. cerevisiae deletion strains, locus YDL040C, strain nat1, stronger effect = lower value",1.01
same,normalized growth,"S. cerevisiae deletion strains, locus YDR001C, strain nth1, stronger effect = lower value",1.01
same,normalized growth,"S. cerevisiae deletion strains, locus YDR069C, strain doa4, stronger effect = lower value",1.01
same,normalized growth,"S. cerevisiae deletion strains, locus YDR137W, strain rgp1, stronger effect = lower value",1.06
same,normalized growth,"S. cerevisiae deletion strains, locus YDR159W, strain sac3, stronger effect = lower value",0.965
same,normalized growth,"S. cerevisiae deletion strains, locus YDR195W, strain ref2",0.977
same,normalized growth,"S. cerevisiae deletion strains, locus YDR297W, strain sur2, stronger effect = lower value",1.01
same,normalized growth,"S. cerevisiae deletion strains, locus YDR334W, strain swr1, stronger effect = lower value",1.02
same,normalized growth,"S. cerevisiae deletion strains, locus YDR335W, strain msn5, stronger effect = lower value",1.04
same,normalized growth,"S. cerevisiae deletion strains, locus YDR392W, strain spt3, stronger effect = lower value",0.954
same,normalized growth,"S. cerevisiae deletion strains, locus YEL003W, strain gim4, stronger effect = lower value",1.01
same,normalized growth,"S. cerevisiae deletion strains, locus YEL037C, strain rad23, stronger effect = lower value",1.01
same,normalized growth,"S. cerevisiae deletion strains, locus YEL061C, strain CIN8 (second series), stronger effect = lower value",1.01
same,normalized growth,"S. cerevisiae deletion strains, locus YER015W, strain faa2, stronger effect = lower value",1
same,normalized growth,"S. cerevisiae deletion strains, locus YER016W, strain bim1, stronger effect = lower value",1.04
same,normalized growth,"S. cerevisiae deletion strains, locus YER111C, strain swi4, stronger effect = lower value",1.02
same,normalized growth,"S. cerevisiae deletion strains, locus YER155C, strain BEM2 (second series), stronger effect = lower value",1
same,normalized growth,"S. cerevisiae deletion strains, locus YFR010W, strain ubp6, stronger effect = lower value",1.01
same,normalized growth,"S. cerevisiae deletion strains, locus YGL167C, strain pmr1, stronger effect = lower value",1.02
same,normalized growth,"S. cerevisiae deletion strains, locus YGL173C, strain kem1, stronger effect = lower value",1.01
same,normalized growth,"S. cerevisiae deletion strains, locus YGL227W, strain vid30, stronger effect = lower value",1.01
same,normalized growth,"S. cerevisiae deletion strains, locus YGL240W, strain doc1, stronger effect = lower value",1
same,normalized growth,"S. cerevisiae deletion strains, locus YGL253W, strain hxk2, stronger effect = lower value",1.02
same,normalized growth,"S. cerevisiae deletion strains, locus YHR013C, strain ard1, stronger effect = lower value",1.05
same,normalized growth,"S. cerevisiae deletion strains, locus YHR027C, strain rpn1, stronger effect = lower value",1.01
same,normalized growth,[7],1.09
same,normalized growth,"S. cerevisiae deletion strains, locus YHR079C, strain IRE1, stronger effect = lower value",0.981
same,normalized growth,"S. cerevisiae deletion strains, locus YHR142W, strain chs7, stronger effect = lower value",1.03
same,normalized growth,"S. cerevisiae deletion strains, locus YJL092W, strain hpr5, stronger effect = lower value",1.01
same,normalized growth,"S. cerevisiae deletion strains, locus YJL095W, strain BCK1 (second series), stronger effect = lower value",1.02
same,normalized growth,"S. cerevisiae deletion strains, locus YJL095W, strain BCK1, stronger effect = lower value",0.989
same,normalized growth,"S. cerevisiae deletion strains, locus YJL115W, strain asf1, stronger effect = lower value",1.03
same,normalized growth,"S. cerevisiae deletion strains, locus YJL129C, strain trk1, stronger effect = lower value",1.03
same,normalized growth,"S. cerevisiae deletion strains, locus YJL154C, strain vps35, stronger effect = lower value",1.02
same,normalized growth,"S. cerevisiae deletion strains, locus YJL164C, strain tpk1, stronger effect = lower value",1
same,normalized growth,"S. cerevisiae deletion strains, locus YJL166W, strain qcr8, stronger effect = lower value",1.01
same,normalized growth,"S. cerevisiae deletion strains, locus YJL187C, strain SWE1, stronger effect = lower value",1.01
same,normalized growth,"S. cerevisiae deletion strains, locus YJR066W, strain TOR1, stronger effect = lower value",0.959
same,normalized growth,"S. cerevisiae deletion strains, locus YKL160W, strain elf1, stronger effect = lower value",1.04
same,normalized growth,"S. cerevisiae deletion strains, locus YKR026C, strain gcn3, stronger effect = lower value",1.01
same,normalized growth,"S. cerevisiae deletion strains, locus YKR091W, strain srl3, stronger effect = lower value",1.01
same,normalized growth,"S. cerevisiae deletion strains, locus YLL001W, strain dnm1, stronger effect = lower value",0.995
same,normalized growth,"S. cerevisiae deletion strains, locus YLL026W, stronger effect = lower value",1.01
same,normalized growth,"S. cerevisiae deletion strains, locus YLL041C, strain sdh2, stronger effect = lower value",1.03
same,normalized growth,"S. cerevisiae deletion strains, locus YLR027C, strain aat2, stronger effect = lower value",1.02
same,normalized growth,"S. cerevisiae deletion strains, locus YLR113W, strain HOG1, stronger effect = lower value",0.992
same,normalized growth,"S. cerevisiae deletion strains, locus YLR221C, strain rsa3, stronger effect = lower value",0.998
same,normalized growth,"S. cerevisiae deletion strains, locus YLR258W, strain gsy2, stronger effect = lower value",1.04
same,normalized growth,"S. cerevisiae deletion strains, locus YLR262C, strain YPT6 (second series), stronger effect = lower value",1.02
same,normalized growth,"S. cerevisiae deletion strains, locus YLR320W, strain mms22, stronger effect = lower value",0.981
same,normalized growth,"S. cerevisiae deletion strains, locus YLR342W, strain FKS1, stronger effect = lower value",1.04
same,normalized growth,"S. cerevisiae deletion strains, locus YLR357W, strain rsc2, stronger effect = lower value",0.987
same,normalized growth,"S. cerevisiae deletion strains, locus YLR370C, strain arc18, stronger effect = lower value",1.03
same,normalized growth,"S. cerevisiae deletion strains, locus YLR384C, strain iki3, stronger effect = lower value",1.02
same,normalized growth,"S. cerevisiae deletion strains, locus YML120C, strain ndi1, stronger effect = lower value",1.01
same,normalized growth,"S. cerevisiae deletion strains, locus YMR058W, strain fet3, stronger effect = lower value",1.02
same,normalized growth,"S. cerevisiae deletion strains, locus YMR125W, strain sto1, stronger effect = lower value",1.02
same,normalized growth,"S. cerevisiae deletion strains, locus YMR129W, stronger effect = lower value",1.02
same,normalized growth,"S. cerevisiae deletion strains, locus YMR205C, strain PFK2, stronger effect = lower value",0.993
same,normalized growth,"S. cerevisiae deletion strains, locus YMR231W, strain pep5, stronger effect = lower value",1.01
same,normalized growth,"S. cerevisiae deletion strains, locus YNL071W, strain lat1, stronger effect = lower value",1.02
same,normalized growth,"S. cerevisiae deletion strains, locus YNL183C, strain NPR1, stronger effect = lower value",0.923
same,normalized growth,"S. cerevisiae deletion strains, locus YNL209W, strain ssb2, stronger effect = lower value",1.01
same,normalized growth,"S. cerevisiae deletion strains, locus YNL248C, strain rpa49, stronger effect = lower value",1.01
same,normalized growth,"S. cerevisiae deletion strains, locus YNL322C, strain KRE1 (second series), stronger effect = lower value",1.02
same,normalized growth,"S. cerevisiae deletion strains, locus YNR049C, strain mso1, stronger effect = lower value",1.01
same,normalized growth,"S. cerevisiae deletion strains, locus YOR001W, strain rrp6, stronger effect = lower value",1.01
same,normalized growth,"S. cerevisiae deletion strains, locus YOR070C, strain gyp1, stronger effect = lower value",1.02
same,normalized growth,"S. cerevisiae deletion strains, locus YOR080W, strain dia2, stronger effect = lower value",1.03
same,normalized growth,"S. cerevisiae deletion strains, locus YOR083W, strain WHI5, stronger effect = lower value",0.974
same,normalized growth,"S. cerevisiae deletion strains, locus YOR106W, strain vam3, stronger effect = lower value",1.03
same,normalized growth,"S. cerevisiae deletion strains, locus YOR231W, strain MKK1, stronger effect = lower value",0.982
same,normalized growth,"S. cerevisiae deletion strains, locus YOR265W, strain rbl2, stronger effect = lower value",0.999
same,normalized growth,"S. cerevisiae deletion strains, locus YOR270C, strain vph1, stronger effect = lower value",1.12
same,normalized growth,"S. cerevisiae deletion strains, locus YOR290C, strain snf2, stronger effect = lower value",1.06
same,normalized growth,"S. cerevisiae deletion strains, locus YPL051W, strain arl3, stronger effect = lower value",1.04
same,normalized growth,"S. cerevisiae deletion strains, locus YPL078C, strain atp4, stronger effect = lower value",1.04
same,normalized growth,"S. cerevisiae deletion strains, locus YPL106C, strain sse1, stronger effect = lower value",1.02
same,normalized growth,"S. cerevisiae deletion strains, locus YPL240C, strain hsp82, stronger effect = lower value",1.02
same,normalized growth,"S. cerevisiae deletion strains, locus YPL256C, strain CLN2, stronger effect = lower value",0.984
